Measurements published in ChEMBL document CHEMBL4513216, “Probing the Open Global Health Chemical Diversity Library for Multistage-Active Starting Points for Next-Generation Antimalarials” (ACS Infect Dis, 2020).
The campaign covered roughly 69,000 compounds. About 8,600 (12%) showed an effect of 50% or more. This is one part of a sample in which strong results are shown more often than they occur.

The molecules below were run on Plasmodium berghei (assay: Screen against P. berghei liver stage (PbLuc), transformed with Luciferase, at 10uM). Conditions: tested at 10 uM.
Assay type: functional, HepG2

Compound | INHIBITION
CC(Cn1ccnc1)NC(=O)Nc1ccccn1 (stereo not given) | 29.95%
O=C(Cc1ccsc1)N1CCCC(c2n[nH]c3ncccc23)C1 (stereo not given) | 67.7%
CNC(=O)c1cccc(CCNc2ccc(C#N)cn2)c1 | -11%
O=C(NC1CC1)c1ccnc(N2CCOC(c3ccc(Cl)c(Cl)c3)C2)c1 (stereo not given) | 86.6%
COc1cccc2c(=O)n(C3CCCNC3)cnc12 (stereo not given) | 61%
CC(C)(C)C(=O)N1CCCC1c1nccnc1Cl (stereo not given) | -7.66%
CC(NC(=O)CN(C)C(C)C)c1ccc(Oc2cccnc2)c(F)c1 (stereo not given) | 23.5%
CCN(Cc1c(C)nn(CC)c1C)S(=O)(=O)c1cnn(C)c1C | 38.3%
Cc1nnc2n1CCN(C(C(=O)NC(C)C)c1ccccc1)C2 (stereo not given) | 15.2%
CC(=O)NCC1CCN(C(=O)NCCOc2ccc3c(c2)CCC3)CC1 | 25.1%
Cc1cc(C(=O)N(C)Cc2ccn[nH]2)c(NC(=O)C(C)(C)C)s1 | 51.3%
CC(=O)c1c(C)nn(S(=O)(=O)c2ccc(C)cc2)c1C | -15.5%
CC(C)(C)c1nc(CN2CCCC(Cn3cncn3)C2)cs1 (stereo not given) | 61.7%
CNC(=O)[C@H]1C[C@H]2CN(C(=O)NC(C)C)C[C@@H]1O2 | 57.5%
CC(c1nnc(-c2cccs2)o1)N1CCc2cncnc2C1 (stereo not given) | -18.5%
CC(=O)C(C)CC(=O)N(Cc1cccc(C)c1)C(C)C (stereo not given) | 68.4%
Nc1nccnc1C1CN(C(=O)c2ccc3c(c2)OCO3)CCO1 (stereo not given) | 11.1%
CCOc1c(Br)cc(CNC(C)c2nnc3n2CCC3)cc1OC (stereo not given) | 50.8%
CC(C)CCN1CC2(CCCN(C(=O)CNC(=O)N(C)C)C2)CCC1=O (stereo not given) | 19.4%
Cc1ncsc1-c1nnc(C2CCN(Cc3ccc(F)cc3)CC2)o1 | 35.3%
COCCN1CCC2(CC1)CN(C(=O)c1cccs1)CCO2 | -23.3%
Cc1cc(C)c2cc(CNCc3ccccc3)c3nn(C)c(=O)n3c2c1 | 73.4%
O=C(c1ccc(-c2cccc3c2CCNC3)o1)N1CCCC1 | 9.56%
CO[C@H]1CN(C(=O)OC(C)(C)C)CC1NCc1ccoc1 (stereo not given in full) | 66.5%
Cc1ccc(C(=O)NS(C)(=O)=O)cc1S(C)(=O)=O | 1.79%
CN(CC(=O)N1CCCCC1c1nc(C(C)(C)C)cs1)C1CC1 (stereo not given) | -19.9%
Cc1nc(C2CCCN(C(=O)c3ccc(Cl)cn3)C2)no1 (stereo not given) | -2.53%
CN(C)c1nccc(N(C)C2CCCCC2)n1 | 25.5%

Compound | INHIBITION
CCC[C@H]1CN(Cc2cc(C)no2)C[C@@H]1NC(=O)C1(COC)CCC1 | 59.3%
Cc1noc(C)c1CN1C[C@@H]2COC[C@H](C(=O)N3CCCO3)[C@@H]2C1 | 62.5%
O=C(c1cc(F)cc2[nH]cnc12)N1CCCCC1Cn1cccn1 (stereo not given) | 77.4%
c1nc2c(c(NCCCn3cncn3)n1)CCN(CC1CCOC1)CC2 (stereo not given) | 31.6%
CCOCCCn1c(NC(=O)c2cc(C)no2)nc2ccccc21 | 5.7%
CC(Cn1cccn1)NCCCc1nc(-c2cccs2)no1 (stereo not given) | 10%
O=C(NCC1(O)CCCC1)c1ccc2nsnc2c1 | -47%
Cc1nc(CN2CC3(CCN(c4ncc(F)cn4)C3)CC2=O)cs1 (stereo not given) | -30%
Cc1noc(C)c1CN1CCC2(CC1)CCN(C(=O)c1cscn1)C2 | 40.8%
Cc1ccc(CN2CCCC3(CCCCN3S(C)(=O)=O)C2)s1 (stereo not given) | 14.9%
Cc1c(OCC(=O)NCc2ccccc2Cl)c(=O)ccn1C | 39.6%
COc1cccc(C(=O)N2CCOC3(CCCN(C(C)=O)C3)C2)c1 (stereo not given) | 33.4%
CCc1noc(CN(CCS(C)(=O)=O)C(C)(C)C)n1 | -37.1%
COc1ccc(N(C(=O)c2ccc(C)nc2)C(C)C)cc1F | 38%
CC(C)Cn1cncc1CNC(=O)c1cccc(CC2CCNCC2)c1 | 42.3%
CCN(Cc1ccncc1)C1CCN(c2ccccc2)C1=O (stereo not given) | -13.1%
CC(C)(C)CC(NC(=O)c1nc(=O)[nH][nH]1)c1ccc(F)cc1 (stereo not given) | 22.8%
Cc1nnc(NCc2cccc(OCc3ccccn3)c2)c(C#N)c1C | 40.1%
CC(=O)NCCNC(=O)Nc1cc(C(C)(C)C)sc1C#N | 42.7%
Cc1cccc(-n2cc3nc(N4CCC(C)CC4)[nH]cc-3c2=O)c1 | 23.4%
CS(=O)(=O)N1CCO[C@@H]2CN(C(=O)N3CCCC3)CC[C@@H]2C1 | 43.9%
CCn1cc(CN2CCCN(C(=O)c3ccco3)CC2)cn1 | -61.4%
COCCn1cc(NC(=O)NC(C)Cc2c(F)cccc2F)cn1 (stereo not given) | 15.3%
CCN(CC)C(=O)C1CCN(C(=O)Nc2cccnc2OC)CC1 | 22.6%
OCC(O)CN(CCN1CCOCC1)Cc1ccco1 (stereo not given) | 43.9%
Cc1nccn1C1CCCN(C(=O)c2ccc(N(C)C)nn2)C1 (stereo not given) | -22.9%
Cc1cc(C(=O)NCCN2CCCCCC2)nn1C(C)(C)C | 76.6%
